Assay results as given in ChEMBL document CHEMBL4513146, “CO-ADD screening of Karazin Kharkiv National University (Ukraine) compounds”.
Potency and affinity values are given separately.

How the values were obtained:
Staphylococcus aureus = conditions: Concentration 32 ug.mL-1;; ASSAY_TEST Inhibition of Bacterial Growth; detection method Absorption (OD600); MEDIA CAMHB; plate type 384well; NBS; CORNING #3640; time 18 hr
Escherichia coli = conditions: Concentration 32 ug.mL-1;; ASSAY_TEST Inhibition of Bacterial Growth; detection method Absorption (OD600); MEDIA CAMHB; plate type 384well; NBS; CORNING #3640; time 18 hr

O=C(CSc1nnc2c3cc(-c4ccc(F)cc4)nn3ccn12)NCCc1ccccc1
Inhibition (Staphylococcus aureus): 4.82% | Inhibition (Escherichia coli): -7.39%

CCc1ccc(N(Cc2cccc(F)c2)S(=O)(=O)c2cccn3c(C)nnc23)cc1
Inhibition (Staphylococcus aureus): 10.02% | Inhibition (Escherichia coli): -2.48%

Cc1nnc2ccc(S(=O)(=O)N(Cc3ccccc3F)c3cc(F)cc(F)c3)cn12
Inhibition (Staphylococcus aureus): -3.63% | Inhibition (Escherichia coli): -18.18%

COc1ccc(-c2cc3c4nn(CC(=O)Nc5ccc(OC)c(OC)c5)c(=O)n4ccn3n2)cc1
Inhibition (Staphylococcus aureus): 2.65% | Inhibition (Escherichia coli): 2.66%

Cc1cccc(CN(c2ccccc2)S(=O)(=O)c2cccn3c(C)nnc23)c1
Inhibition (Staphylococcus aureus): 5.16% | Inhibition (Escherichia coli): -11.12%

CC(C)CCn1c(=O)c2sccc2n2c(=O)n(CC(N)=O)nc12
Inhibition (Staphylococcus aureus): 1.13% | Inhibition (Escherichia coli): -3.19%

Cc1nnc2ccc(S(=O)(=O)N(Cc3ccc(F)cc3)c3cc(F)cc(F)c3)cn12
Inhibition (Staphylococcus aureus): 4.18% | Inhibition (Escherichia coli): -6.59%

COc1cc(NC(=O)Cn2nc3ccc(-c4ccc(Cl)cc4)nn3c2=O)cc(OC)c1
Inhibition (Staphylococcus aureus): -2.47% | Inhibition (Escherichia coli): -10.38%

COc1ccc(NC(=O)Cn2nc3c(SC4CCCCC4)nccn3c2=O)cc1
Inhibition (Staphylococcus aureus): -2.9% | Inhibition (Escherichia coli): -3.75%

Cc1ccc(-c2cc3c4nn(CC(=O)Nc5ccccc5C)c(=O)n4ccn3n2)cc1C
Inhibition (Staphylococcus aureus): 5.58% | Inhibition (Escherichia coli): 2.13%

Cc1ccc(Sc2nccn3c(=O)n(CC(=O)Nc4ccc(C)c(Cl)c4)nc23)c(C)c1
Inhibition (Staphylococcus aureus): 6.61% | Inhibition (Escherichia coli): -6.53%

O=C(Cn1nc2c(N3CCOCC3)nccn2c1=O)NCc1ccc(Cl)cc1
Inhibition (Staphylococcus aureus): 9.06% | Inhibition (Escherichia coli): 3.48%

COc1ccc(CN(c2ccc(F)cc2)S(=O)(=O)c2cccn3c(C)nnc23)cc1
Inhibition (Staphylococcus aureus): 15.23% | Inhibition (Escherichia coli): -3.22%

CCOC(=O)c1ccccc1NC(=O)Cn1nc2c3cc(-c4ccc(Cl)cc4)nn3ccn2c1=O
Inhibition (Staphylococcus aureus): 7.33% | Inhibition (Escherichia coli): 2.34%

CCCCn1c(=O)c2sccc2n2c(=O)n(CC(=O)N3CCC(Cc4ccccc4)CC3)nc12
Inhibition (Staphylococcus aureus): -14.82% | Inhibition (Escherichia coli): -3.89%

COC(=O)c1ccc(NC(=O)Cn2nc3c(N4CCOCC4)nccn3c2=O)cc1
Inhibition (Staphylococcus aureus): 12.61% | Inhibition (Escherichia coli): 0.79%

CC1CCCN(c2nccn3c(=O)n(CC(=O)Nc4ccc5c(c4)OCO5)nc23)C1 (stereo not given)
Inhibition (Staphylococcus aureus): -13.51% | Inhibition (Escherichia coli): -11.79%

CC(C)c1nnc2c(SCC(=O)Nc3ccccc3F)nc3ccccc3n12
Inhibition (Staphylococcus aureus): 10.78% | Inhibition (Escherichia coli): -2.22%

COc1ccc(CN(c2ccc(C(C)C)cc2)S(=O)(=O)c2cccn3cnnc23)cc1
Inhibition (Staphylococcus aureus): 4.26% | Inhibition (Escherichia coli): 1.37%

O=C(Cn1nc2ccc(SCc3ccc(Cl)cc3)nn2c1=O)Nc1cccc(F)c1
Inhibition (Staphylococcus aureus): -14.75% | Inhibition (Escherichia coli): -12.61%

COc1ccc(CCn2c(=O)c3sccc3n3c(=O)n(Cc4c(F)cccc4Cl)nc23)cc1OC
Inhibition (Staphylococcus aureus): -2.47% | Inhibition (Escherichia coli): -5.54%

O=C(Cn1nc2c(Oc3ccccc3)nccn2c1=O)Nc1cc(F)ccc1F
Inhibition (Staphylococcus aureus): -5.96% | Inhibition (Escherichia coli): -11.57%

Cc1cc(C)cc(NC(=O)Cn2nc3n(C)c(=O)c4c(c(-c5ccccc5)cn4C)n3c2=O)c1
Inhibition (Staphylococcus aureus): 7.23% | Inhibition (Escherichia coli): 1.88%

CCOc1ccc(-n2ccn3c(SCC(=O)Nc4ccc(C)cc4Cl)nnc3c2=O)cc1
Inhibition (Staphylococcus aureus): 8.62% | Inhibition (Escherichia coli): -1.13%

O=c1n(Cc2nc(-c3ccc(OC(F)(F)F)cc3)no2)nc2ccc(-c3ccccc3)nn12
Inhibition (Staphylococcus aureus): -0.65% | Inhibition (Escherichia coli): -5.47%

CCc1ccc(NC(=O)CSc2nnc3c(=O)n(-c4ccccc4)ccn23)cc1
Inhibition (Staphylococcus aureus): 7.36% | Inhibition (Escherichia coli): -2.07%

Cc1nc(-c2ccccn2)cc2nn(CC(=O)Nc3ccccc3C(F)(F)F)c(=O)n12
Inhibition (Staphylococcus aureus): 2.98% | Inhibition (Escherichia coli): -9.66%

Cc1ccc(-c2cc3c4nnc(SCC(=O)Nc5cccc(Br)c5)n4ccn3n2)cc1
Inhibition (Staphylococcus aureus): 5.15% | Inhibition (Escherichia coli): -4.56%

Cc1nnc2c(SCC(=O)N3CCN(c4ccc(F)cc4)CC3)nc3ccccc3n12
Inhibition (Staphylococcus aureus): 9.13% | Inhibition (Escherichia coli): 7.96%

COc1ccc(OC)c(NC(=O)Cn2nc3c4c5c(sc4ncn3c2=O)CCCC5)c1
Inhibition (Staphylococcus aureus): 3.15% | Inhibition (Escherichia coli): -1.54%

O=C(Cn1nc2c(SCc3ccccc3)nccn2c1=O)NCc1ccccc1
Inhibition (Staphylococcus aureus): -16.25% | Inhibition (Escherichia coli): -19.33%

CCOc1ccccc1NC(=O)Cn1nc2c(Sc3ccc(C)cc3C)nccn2c1=O
Inhibition (Staphylococcus aureus): 2.42% | Inhibition (Escherichia coli): 0%

CCOc1ccc(-n2ccn3c(SCC(=O)Nc4ccc(CC)cc4)nnc3c2=O)cc1
Inhibition (Staphylococcus aureus): 18.59% | Inhibition (Escherichia coli): -0.7%

O=c1c2nnc(SCc3ccccc3F)n2ccn1-c1ccc(Br)cc1
Inhibition (Staphylococcus aureus): 14.85% | Inhibition (Escherichia coli): -2.34%

Cn1c(=O)c2sccc2n2c(=O)n(Cc3cccc(Br)c3)nc12
Inhibition (Staphylococcus aureus): 14.17% | Inhibition (Escherichia coli): 0.53%

Cc1ccc(-c2ccc3nn(CC(=O)Nc4ccccc4)c(=O)n3n2)cc1C
Inhibition (Staphylococcus aureus): 3.99% | Inhibition (Escherichia coli): -8.76%

Cc1ccc(-c2ccc3nn(CC(=O)Nc4ccc(Br)cc4)c(=O)n3n2)cc1C
Inhibition (Staphylococcus aureus): 15.41% | Inhibition (Escherichia coli): -2.09%

Cc1ccccc1CSc1nnc2c(=O)n(-c3ccc(F)cc3)ccn12
Inhibition (Staphylococcus aureus): 16.33% | Inhibition (Escherichia coli): -5.51%

CSc1ccc(CNC(=O)Cn2nc3c(N4CC(C)CC(C)C4)nccn3c2=O)cc1 (stereo not given)
Inhibition (Staphylococcus aureus): 11.21% | Inhibition (Escherichia coli): 0.68%

COc1ccc(N2CCN(C(=O)Cn3nc4c(Sc5cccc(C)c5)nccn4c3=O)CC2)cc1
Inhibition (Staphylococcus aureus): 0.43% | Inhibition (Escherichia coli): -16.62%

Cc1ccc(-c2ccc3nnc(CCC(=O)N4CCN(C(=O)c5ccco5)CC4)n3n2)cc1C
Inhibition (Staphylococcus aureus): 7.73% | Inhibition (Escherichia coli): -0.43%

N#CCn1nc2n(Cc3ccc(F)cc3)c(=O)c3ccccc3n2c1=O
Inhibition (Staphylococcus aureus): 1.37% | Inhibition (Escherichia coli): -10.2%

CC(C)(C)S(=O)(=O)c1ccc2nn(CC(=O)Nc3ccc(Br)cc3)c(=O)n2n1
Inhibition (Staphylococcus aureus): 3.67% | Inhibition (Escherichia coli): -5.05%

Cc1cc(C)cc(N(Cc2ccccc2)S(=O)(=O)c2cccn3cnnc23)c1
Inhibition (Staphylococcus aureus): -25.73% | Inhibition (Escherichia coli): -13.66%

COC(=O)c1ccc(NC(=O)Cn2nc3c4cc(-c5ccc(F)cc5)nn4ccn3c2=O)cc1
Inhibition (Staphylococcus aureus): -6.17% | Inhibition (Escherichia coli): 3.19%

CCc1nnc2c(SCC(=O)Nc3ccc(C)cc3Br)nc3ccccc3n12
Inhibition (Staphylococcus aureus): 2.22% | Inhibition (Escherichia coli): -2.07%

COC(=O)c1ccccc1NC(=O)Cn1nc2c(Oc3cccc(OC)c3)nccn2c1=O
Inhibition (Staphylococcus aureus): -4.11% | Inhibition (Escherichia coli): -21.29%

O=c1n(Cc2ccc3c(c2)OCO3)nc2ccc(-c3ccccc3)nn12
Inhibition (Staphylococcus aureus): 12.41% | Inhibition (Escherichia coli): -0.49%

CCc1ccc(N(Cc2ccc(F)cc2)S(=O)(=O)c2cccn3c(C)nnc23)cc1
Inhibition (Staphylococcus aureus): 6.87% | Inhibition (Escherichia coli): -8.04%

Cc1cc(NC(=O)Cn2c(=O)c3nnc(C(C)C)n3c3ccccc32)ccc1Br
Inhibition (Staphylococcus aureus): 13.77% | Inhibition (Escherichia coli): 0%

COC(=O)c1ccc(CN(c2ccc(F)cc2)S(=O)(=O)c2cccn3c(C)nnc23)o1
Inhibition (Staphylococcus aureus): 11.5% | Inhibition (Escherichia coli): -1.28%

COc1ccc(CNC(=O)Cn2nc3c(Oc4ccccc4C)nccn3c2=O)cc1
Inhibition (Staphylococcus aureus): 1.68% | Inhibition (Escherichia coli): -7.69%

Cc1cccc(NC(=O)CSc2nnc3ccc(C(=O)Nc4cccc(F)c4)cn23)c1
Inhibition (Staphylococcus aureus): 8.5% | Inhibition (Escherichia coli): -1.74%

Cc1cc(C)cc(NC(=O)CSc2nnc3c(=O)n(-c4ccc(Br)cc4)ccn23)c1
Inhibition (Staphylococcus aureus): 9.26% | Inhibition (Escherichia coli): -3.09%

COc1ccc(NC(=O)Cn2nc3c(Sc4cccc(F)c4)nccn3c2=O)cc1Cl
Inhibition (Staphylococcus aureus): 6.9% | Inhibition (Escherichia coli): -7.48%
